Results on 7 compounds are retold here after PubChem BioAssay (EPA / NIEHS).

The nature of experiment [1]: ATG_TAL_CIS: Attagene CIS-FACTORIAL HepG2 Assay for human TAL Basal Promoter (AID 2282966; active means hit-call score of the fitted dose curve at least 0.9, where 1 is the maximum; inactive means score below 0.9;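 further: background control endpoint measuring basal TAL promoter reporter mRNA not a specific factor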). The following applies: HepG2 Attagene cis-factorial TAL promoter reporter; actives raise or lower the signal. Summed up:
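Basal-promoter background-control endpoint from a multiplexed HepG2 reporter panel. Cells were exposed 24 h, then reporter mRNA was read by RT-PCR/CE fluorescence and fitted in both directions relative to DMSO.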

The nature of experiment [2]: ATG_TGFb_CIS: Attagene CIS-FACTORIAL HepG2 Assay for human Transforming Growth Factor (TGF) (AID 2282967; active means hit-call score of the fitted dose curve at least 0.9, where 1 is the maximum; inactive means score below 0.9). Particulars: HepG2 Attagene CIS TGFb reporter, mRNA transcription; actives raise or lower the signal. Summed up:
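Cells were dosed for 24 hours, after which total RNA was reverse-transcribed and reporter sequences amplified, labeled and sized by capillary electrophoresis. Activity was fitted in both directions against DMSO.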

Experiment [3] concerns the target Nuclear receptor subfamily 1 group I member 3 (Homo sapiens) (UniProt Q14994). Put plainly: ATG_CAR_TRANS: Attagene TRANS-FACTORIAL HepG2 Assay for human Constitutive Androstane Receptor (CAR) (AID 2282969).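 Further: activators raise reporter mRNA above DMSO so AC50 marks induction.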 Particulars: HepG2 Attagene TRANS-FACTORIAL CAR reporter. In a few lines: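 Signal is reporter mRNA induction relative to DMSO, measured 24 h after dosing by RT-PCR with fluorescent primer extension and capillary electrophoresis. Human HepG2 liver cells carried transiently transfected chimeric NR-Gal4/GAL4-UAS reporter constructs.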

Experiment [4] has as its target X-box-binding protein 1 (Homo sapiens) (UniProt P17861). Put plainly: ATG_Xbp1_CIS: Attagene CIS-FACTORIAL HepG2 Assay for human X-box Binding Protein 1 (XBP1) (AID 2282972; active means hit-call score of the fitted dose curve at least 0.9, where 1 is the maximum; inactive means score below 0.9). Particulars: HepG2 XBP1 cis-element reporter, Attagene multiplex; actives raise or lower the signal. Summed up: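 Read-out: fluorescent reporter mRNA fragments resolved by capillary electrophoresis after RT-PCR. Human HepG2 liver cells carried transfected cis-promoter reporter units and were exposed to chemicals for 24 hours. Gain or loss of signal fitted relative to DMSO baseline.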

Experiment [5] can be described thus: ATG_M_19_TRANS: Attagene TRANS-FACTORIAL HepG2 Assay for M19 Transcription Factor (Internal Marker) (AID 2282974). The following applies: HepG2 Attagene TRANS-FACTORIAL M19 internal marker reporter. In a few lines:
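Fluorescence of 6-FAM-labelled reporter cDNA fragments, separated by capillary electrophoresis, served as the readout. These derived from HepG2 cells carrying transfected GAL4-UAS reporter units after 24 h dosing, with DMSO as negative control.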

For experiment [6], the target named is Estrogen-related receptor gamma (Homo sapiens) (UniProt P62508). As to the kind of experiment: ATG_ERRg_TRANS: Attagene TRANS-FACTORIAL HepG2 Assay for human Estrogen-Related Receptor gamma (ERRg) (AID 2282977).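 Further: hits increase reporter signal over DMSO so potencies reflect activators.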 The following applies: HepG2 Attagene TRANS reporter, ERRg transactivation. Summed up: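 Exogenous NR-Gal4 chimera activity measured as reporter transcript induction after 24 h in transiently transfected HepG2 cells. RNA reverse-transcribed, PCR-amplified, 6-FAM-labelled and resolved by capillary electrophoresis; increase over DMSO baseline.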

Experiment [7] has as its target Glucocorticoid receptor (Homo sapiens) (UniProt P04150). Put plainly: ATG_GR_TRANS: Attagene TRANS-FACTORIAL HepG2 Assay for human Glucocorticoid Receptor (GR) (AID 2282978).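 Further: activators score as hits since higher reporter transcript over DMSO is fitted.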 The following applies: HepG2 Attagene TRANS GR reporter, mRNA transcription. Summed up: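 Fluorescent capillary-electrophoresis quantitation of reporter mRNA is the readout, taken 24 h after dosing human HepG2 cells carrying transiently transfected GAL4-UAS reporter units activated by chimeric NR-GAL4 fusions; activity scored as induction over DMSO.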

Experiment [8] concerns the target Bile acid receptor (Homo sapiens) (UniProt Q96RI1). As to the kind of experiment: ATG_FXR_TRANS: Attagene TRANS-FACTORIAL HepG2 Assay for Farnesoid X Receptor (FXR) (AID 2282979).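 Further: hits raise reporter mRNA above DMSO so AC50 marks FXR activation.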 The following applies: HepG2 Attagene TRANS FXR-GAL4 reporter transcription. In a few lines:
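HepG2 cells were transiently transfected with GAL4-UAS reporters driven by chimeric NR-Gal4 proteins and dosed for 24 h. Reporter mRNA was quantified by RT-PCR, fluorescent labelling, HpaI digestion and capillary electrophoresis, with gain of signal scored versus DMSO.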

Experiment [9] deals with Oxysterols receptor LXR-beta (Homo sapiens) (UniProt P55055). Put plainly: ATG_LXRb_TRANS: Attagene TRANS-FACTORIAL HepG2 Assay for human Liver X Receptor beta (LXRb) (AID 2282981). Particulars: HepG2 Attagene TRANS GAL4-LXRb reporter, mRNA. Summed up: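 After 24 h chemical treatment of transfected HepG2 cells carrying exogenous NR-Gal4 chimeras, reporter mRNA was quantified by fluorescent RT-PCR and capillary electrophoresis; activity taken as increase over DMSO controls.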
Oxysterols receptor LXR-beta (Homo sapiens), sequence (P55055 whole entry, looked up, the tested form may be a part): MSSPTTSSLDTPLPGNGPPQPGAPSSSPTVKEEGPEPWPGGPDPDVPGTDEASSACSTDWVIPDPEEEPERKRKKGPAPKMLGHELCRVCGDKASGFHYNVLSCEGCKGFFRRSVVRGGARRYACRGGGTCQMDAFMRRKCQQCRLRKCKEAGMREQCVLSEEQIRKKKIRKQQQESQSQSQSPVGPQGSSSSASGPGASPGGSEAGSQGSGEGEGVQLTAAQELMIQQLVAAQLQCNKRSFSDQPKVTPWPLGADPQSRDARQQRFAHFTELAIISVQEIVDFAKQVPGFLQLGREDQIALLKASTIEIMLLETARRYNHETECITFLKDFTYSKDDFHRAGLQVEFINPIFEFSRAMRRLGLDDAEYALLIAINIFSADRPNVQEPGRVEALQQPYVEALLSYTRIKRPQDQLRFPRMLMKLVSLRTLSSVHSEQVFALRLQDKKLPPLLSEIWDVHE

Experiment [10] in a line: ATG_M_06_TRANS: Attagene TRANS-FACTORIAL HepG2 Assay for M06 Transcription Factor (Internal Marker) (AID 2282983). Particulars: HepG2 Attagene TRANS M06 internal marker reporter. Summed up: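 mRNA levels of a reporter transcript, quantified as FAM fluorescence on capillary electrophoresis, served as readout. HepG2 cells expressing exogenous GAL4-chimera reporter constructs were exposed for 24 h. Gain of signal over DMSO was evaluated.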

The target in experiment [11] is Nuclear receptor subfamily 4 group A member 2 (Homo sapiens) (UniProt P43354). As to the kind of experiment: ATG_NURR1_TRANS: Attagene TRANS-FACTORIAL HepG2 Assay for human Nuclear Receptor Related Protein 1 (NURR1) (AID 2282985). Particulars: HepG2 Attagene TRANS reporter, mRNA readout. Summed up: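 Reporter transcript induction, measured by RT-PCR with fluorescent labelling, HpaI digestion and capillary electrophoresis, after 24 hr dosing of human HepG2 cells transiently expressing an exogenous NR-Gal4 fusion with GAL4-UAS-driven reporters; DMSO as baseline.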
Nuclear receptor subfamily 4 group A member 2 (Homo sapiens), sequence (P43354 whole entry, looked up, the tested form may be a part): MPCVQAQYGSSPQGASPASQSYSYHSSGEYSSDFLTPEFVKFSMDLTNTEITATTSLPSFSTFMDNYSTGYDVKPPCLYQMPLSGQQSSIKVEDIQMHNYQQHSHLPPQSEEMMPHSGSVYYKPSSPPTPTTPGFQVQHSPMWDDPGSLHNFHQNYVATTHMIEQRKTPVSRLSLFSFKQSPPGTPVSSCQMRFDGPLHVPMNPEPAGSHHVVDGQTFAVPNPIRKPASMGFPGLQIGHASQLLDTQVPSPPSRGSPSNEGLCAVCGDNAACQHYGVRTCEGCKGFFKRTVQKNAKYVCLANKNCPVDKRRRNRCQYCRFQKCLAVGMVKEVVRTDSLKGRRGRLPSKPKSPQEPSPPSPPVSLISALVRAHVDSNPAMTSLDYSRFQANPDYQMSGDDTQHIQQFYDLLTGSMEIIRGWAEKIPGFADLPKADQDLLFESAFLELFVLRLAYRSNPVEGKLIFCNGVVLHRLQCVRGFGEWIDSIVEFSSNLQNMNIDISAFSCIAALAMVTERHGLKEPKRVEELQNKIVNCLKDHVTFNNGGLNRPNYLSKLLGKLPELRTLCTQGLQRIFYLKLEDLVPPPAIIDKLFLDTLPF

Experiment [12] deals with Transcriptional activator Myb (Homo sapiens) (UniProt P10242). As to the kind of experiment: ATG_Myb_CIS: Attagene CIS-FACTORIAL HepG2 Assay for human Myeloblastosis (Myb) Proto-Oncogene Transcription Factor (AID 2282986; active means hit-call score of the fitted dose curve at least 0.9, where 1 is the maximum; inactive means score below 0.9). Particulars: HepG2 Attagene CIS-FACTORIAL Myb reporter transcription; actives raise or lower the signal. Summed up:
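Reporter transcript levels, quantified by fluorescent RT-PCR and capillary electrophoresis, serve as the read-out. Transfected HepG2 cells carrying cis-promoter reporter units are dosed for 24 hours, and curves are fitted bidirectionally against DMSO controls.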

Experiment [13] in a line: ATG_VDRE_CIS: Attagene CIS-FACTORIAL HepG2 Assay for human Vitamin D Receptor Element (VDRE) (AID 2282968; active means hit-call score of the fitted dose curve at least 0.9, where 1 is the maximum; inactive means score below 0.9). The following applies: HepG2 VDRE cis-reporter transcription, actives raise or lower the signal. Summed up: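 Readout is VDRE-driven reporter mRNA reflecting endogenous factor activity in human HepG2 cells, sampled 24 h post-dose. Quantification used labelled RT-PCR products separated by capillary electrophoresis; bidirectional analysis relative to DMSO.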

Experiment [14] can be described thus: ATG_GAL4_TRANS: Attagene TRANS-FACTORIAL HepG2 Assay for GAL4 (Internal Marker) (AID 2282976). The following applies: HepG2 Attagene TRANS GAL4 internal marker reporter. Summed up:
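Background-control readout: GAL4-UAS reporter transcript in transiently transfected HepG2 cells after 24 h compound exposure. Measured by RT-PCR, 6-FAM primer extension, HpaI digest and capillary electrophoresis; gain-of-signal fit versus DMSO.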

Experiment [15] has as its target Hepatocyte nuclear factor 4-alpha (Homo sapiens) (UniProt P41235). As to the kind of experiment: ATG_HNF4a_TRANS: Attagene TRANS-FACTORIAL HepG2 Assay for human Hepatocyte Nuclear Factor 4 alpha (HNF4a) (AID 2282982). The following applies: HepG2 HNF4a transactivation reporter, mRNA readout. Summed up:
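Activity of an exogenous HNF4a–Gal4 fusion scored as induced GAL4-UAS reporter transcripts after 24 h chemical exposure of transfected human HepG2 cells. Read-out via RT-PCR with 6-FAM labelling and capillary electrophoresis; rise over DMSO baseline.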

Experiment [16] deals with Estrogen receptor (Homo sapiens) (UniProt P03372). Put plainly: ATG_ERa_TRANS: Attagene TRANS-FACTORIAL HepG2 Assay for human Estrogen Receptor alpha (ERa) (AID 2282970). The following applies: HepG2 Attagene TRANS ERa GAL4 reporter, mRNA. Summed up:
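Gal4-fusion ERa transactivation, measured as reporter transcript level in transiently transfected HepG2 cells. Exposure 24 h; RT-PCR plus capillary electrophoresis with fluorescence detection.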

Experiment [17] has as its target Androgen receptor (Homo sapiens) (UniProt P10275). As to the kind of experiment: ATG_AR_TRANS: Attagene TRANS-FACTORIAL HepG2 Assay for human Androgen Receptor (AR) (AID 2282973). The following applies: HepG2 Attagene TRANS-FACTORIAL AR reporter transcription. In a few lines:
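HepG2 cells transiently transfected with AR-Gal4 chimera and GAL4-UAS reporter units; chemical exposure 24 h. Reporter mRNA quantified by RT-PCR with fluorescent labelling and capillary electrophoresis; gain-of-signal fitted against DMSO.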

Experiment [18] is described as follows: ATG_M_32_TRANS: Attagene TRANS-FACTORIAL HepG2 Assay for M32 Transcription Factor (Internal Marker) (AID 2282984). Particulars: HepG2 Attagene TRANS M32 internal marker reporter. Summed up:
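Internal background reporter in transfected HepG2: after 24 h chemical exposure, RNA reverse-transcribed, reporter cDNA amplified, fluorescently labelled and HpaI-cut, then sized by capillary electrophoresis. Gain of signal fitted against DMSO control.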

Each structure is given as a SMILES string. Where “and” joins values, the source holds several entries; their conditions need not be identical. Equal entries are not always repeated. Records with an inconclusive call do not appear. Some structures have more than one record in an assay (separate samples or runs), and their calls can disagree. Calls of active or inactive are those of the source. How the source made its calls, unless noted: active means hit-call score of the fitted dose curve at least 0.9, where 1 is the maximum; inconclusive means response in the unintended direction; inactive means score below 0.9.

Glucocorticoid receptor (Homo sapiens), sequence (P04150 whole entry, looked up, the tested form may be a part): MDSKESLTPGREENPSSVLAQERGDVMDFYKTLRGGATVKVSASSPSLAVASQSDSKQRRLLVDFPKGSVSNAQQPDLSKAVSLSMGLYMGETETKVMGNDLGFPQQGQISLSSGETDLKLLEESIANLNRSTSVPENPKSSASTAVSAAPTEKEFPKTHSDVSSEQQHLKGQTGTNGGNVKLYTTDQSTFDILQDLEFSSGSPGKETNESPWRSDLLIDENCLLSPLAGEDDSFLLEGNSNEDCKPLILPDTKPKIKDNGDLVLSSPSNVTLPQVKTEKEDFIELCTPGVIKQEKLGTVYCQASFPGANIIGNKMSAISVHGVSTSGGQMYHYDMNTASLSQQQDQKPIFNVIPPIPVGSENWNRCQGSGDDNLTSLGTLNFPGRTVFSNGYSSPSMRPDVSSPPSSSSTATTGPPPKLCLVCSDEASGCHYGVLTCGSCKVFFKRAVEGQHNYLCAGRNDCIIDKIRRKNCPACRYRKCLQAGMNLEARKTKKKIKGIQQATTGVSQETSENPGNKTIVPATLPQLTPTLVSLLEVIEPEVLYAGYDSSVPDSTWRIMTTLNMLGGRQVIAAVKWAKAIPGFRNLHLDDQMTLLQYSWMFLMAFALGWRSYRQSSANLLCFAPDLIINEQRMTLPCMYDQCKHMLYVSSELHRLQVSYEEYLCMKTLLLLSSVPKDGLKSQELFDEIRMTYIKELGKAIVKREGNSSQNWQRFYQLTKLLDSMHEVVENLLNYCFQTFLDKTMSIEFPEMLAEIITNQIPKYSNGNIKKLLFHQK
Hepatocyte nuclear factor 4-alpha (Homo sapiens), sequence (P41235 whole entry, looked up, the tested form may be a part): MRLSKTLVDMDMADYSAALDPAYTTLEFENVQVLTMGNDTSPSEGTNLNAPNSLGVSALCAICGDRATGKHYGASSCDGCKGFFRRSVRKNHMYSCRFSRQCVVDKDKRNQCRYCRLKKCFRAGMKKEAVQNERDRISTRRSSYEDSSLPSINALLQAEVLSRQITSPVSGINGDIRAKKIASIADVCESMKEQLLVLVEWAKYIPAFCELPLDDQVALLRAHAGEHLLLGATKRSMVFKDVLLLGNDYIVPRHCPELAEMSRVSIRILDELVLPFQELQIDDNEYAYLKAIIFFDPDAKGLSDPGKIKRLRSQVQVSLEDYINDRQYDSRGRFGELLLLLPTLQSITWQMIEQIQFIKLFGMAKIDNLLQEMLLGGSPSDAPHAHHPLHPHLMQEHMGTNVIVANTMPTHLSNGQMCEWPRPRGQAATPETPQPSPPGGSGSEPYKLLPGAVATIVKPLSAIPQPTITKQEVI
Bile acid receptor (Homo sapiens), sequence (Q96RI1 whole entry, looked up, the tested form may be a part): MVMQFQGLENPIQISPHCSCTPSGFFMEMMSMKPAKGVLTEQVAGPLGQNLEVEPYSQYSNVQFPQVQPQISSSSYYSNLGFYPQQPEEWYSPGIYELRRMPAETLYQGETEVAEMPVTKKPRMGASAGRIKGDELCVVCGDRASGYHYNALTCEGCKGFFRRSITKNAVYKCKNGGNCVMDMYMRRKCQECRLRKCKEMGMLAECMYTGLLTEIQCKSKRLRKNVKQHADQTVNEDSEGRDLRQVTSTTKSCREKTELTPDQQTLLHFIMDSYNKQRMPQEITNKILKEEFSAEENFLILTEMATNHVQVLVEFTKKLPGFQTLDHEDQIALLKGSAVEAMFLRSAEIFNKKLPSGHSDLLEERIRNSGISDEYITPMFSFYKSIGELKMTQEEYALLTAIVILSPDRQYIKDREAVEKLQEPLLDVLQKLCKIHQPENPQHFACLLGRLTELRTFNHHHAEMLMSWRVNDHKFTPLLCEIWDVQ
Nuclear receptor subfamily 1 group I member 3 (Homo sapiens), sequence (Q14994 whole entry, looked up, the tested form may be a part): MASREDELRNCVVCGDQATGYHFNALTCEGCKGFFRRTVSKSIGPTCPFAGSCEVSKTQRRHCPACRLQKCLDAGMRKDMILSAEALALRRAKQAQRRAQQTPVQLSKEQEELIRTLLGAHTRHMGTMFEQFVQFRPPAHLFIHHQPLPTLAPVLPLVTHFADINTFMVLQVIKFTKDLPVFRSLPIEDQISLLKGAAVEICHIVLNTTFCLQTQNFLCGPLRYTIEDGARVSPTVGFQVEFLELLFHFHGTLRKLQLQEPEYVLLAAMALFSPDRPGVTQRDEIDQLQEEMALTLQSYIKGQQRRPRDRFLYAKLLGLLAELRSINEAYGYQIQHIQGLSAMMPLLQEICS
Transcriptional activator Myb (Homo sapiens), sequence (P10242 whole entry, looked up): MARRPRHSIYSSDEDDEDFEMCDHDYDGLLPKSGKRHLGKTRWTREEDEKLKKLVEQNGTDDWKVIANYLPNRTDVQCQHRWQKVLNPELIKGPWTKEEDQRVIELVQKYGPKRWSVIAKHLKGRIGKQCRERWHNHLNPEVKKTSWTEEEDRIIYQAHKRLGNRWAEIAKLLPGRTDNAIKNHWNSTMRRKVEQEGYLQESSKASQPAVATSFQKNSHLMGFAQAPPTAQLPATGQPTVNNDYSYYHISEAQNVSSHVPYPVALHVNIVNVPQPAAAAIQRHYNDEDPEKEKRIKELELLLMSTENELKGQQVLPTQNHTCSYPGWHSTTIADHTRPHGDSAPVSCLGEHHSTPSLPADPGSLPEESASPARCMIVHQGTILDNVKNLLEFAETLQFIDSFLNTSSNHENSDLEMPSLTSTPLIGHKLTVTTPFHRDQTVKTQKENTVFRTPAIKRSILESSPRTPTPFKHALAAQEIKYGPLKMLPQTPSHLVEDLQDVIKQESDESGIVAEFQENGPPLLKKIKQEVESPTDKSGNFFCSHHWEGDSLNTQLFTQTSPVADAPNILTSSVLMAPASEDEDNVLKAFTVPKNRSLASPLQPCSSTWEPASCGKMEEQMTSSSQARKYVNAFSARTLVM
X-box-binding protein 1 (Homo sapiens), sequence (P17861 whole entry, looked up, the tested form may be a part): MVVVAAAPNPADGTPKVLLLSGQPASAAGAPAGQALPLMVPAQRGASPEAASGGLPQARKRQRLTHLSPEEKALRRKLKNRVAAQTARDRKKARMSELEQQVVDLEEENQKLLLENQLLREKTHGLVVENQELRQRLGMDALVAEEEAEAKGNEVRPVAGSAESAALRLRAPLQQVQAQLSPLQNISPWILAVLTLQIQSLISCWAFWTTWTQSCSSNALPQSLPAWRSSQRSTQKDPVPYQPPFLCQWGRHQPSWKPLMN
Androgen receptor (Homo sapiens), sequence (P10275 whole entry, looked up, the tested form may be a part): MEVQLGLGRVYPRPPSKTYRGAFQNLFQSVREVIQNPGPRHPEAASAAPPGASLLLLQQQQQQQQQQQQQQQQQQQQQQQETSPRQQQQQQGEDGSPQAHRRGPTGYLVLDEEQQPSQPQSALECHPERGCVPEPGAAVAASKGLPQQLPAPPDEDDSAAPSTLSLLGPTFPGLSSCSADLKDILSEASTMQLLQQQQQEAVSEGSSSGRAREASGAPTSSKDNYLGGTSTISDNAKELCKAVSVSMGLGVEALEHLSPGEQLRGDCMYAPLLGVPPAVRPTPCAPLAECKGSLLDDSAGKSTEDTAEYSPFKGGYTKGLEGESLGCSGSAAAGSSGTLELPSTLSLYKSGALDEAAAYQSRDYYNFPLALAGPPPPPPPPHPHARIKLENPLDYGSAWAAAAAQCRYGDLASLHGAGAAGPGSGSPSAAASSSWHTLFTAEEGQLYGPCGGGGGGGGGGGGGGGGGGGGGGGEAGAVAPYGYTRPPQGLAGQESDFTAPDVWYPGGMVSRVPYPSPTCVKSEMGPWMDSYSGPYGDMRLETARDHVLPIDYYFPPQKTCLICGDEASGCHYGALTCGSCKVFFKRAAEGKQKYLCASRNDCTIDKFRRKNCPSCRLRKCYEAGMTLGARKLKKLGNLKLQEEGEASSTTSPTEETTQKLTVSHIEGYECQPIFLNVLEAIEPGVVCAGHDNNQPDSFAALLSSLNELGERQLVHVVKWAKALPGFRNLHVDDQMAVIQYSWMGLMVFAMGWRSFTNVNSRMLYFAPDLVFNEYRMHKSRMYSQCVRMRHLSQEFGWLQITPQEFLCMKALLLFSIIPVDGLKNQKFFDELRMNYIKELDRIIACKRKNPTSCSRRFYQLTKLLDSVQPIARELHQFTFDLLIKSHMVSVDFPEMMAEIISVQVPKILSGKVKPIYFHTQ

Take `ClC(Cl)=C(c1ccc(Cl)cc1)c1ccc(Cl)cc1`: the call in experiment [1], in experiment [2], in experiment [3], in experiment [4], in experiment [5] and in experiment [6] was inactive. Besides, the compound was called inactive in [7], in [8], in experiment [9], in [10], in [11] and in [12]. Moreover, the AC50 (as a rule, the concentration at which the activity in the assay is half-maximal) in [4] was 150 µM (active).

`Cc1cc(-c2ccc(N)c(C)c2)ccc1N`: the compound was called inactive in experiment [1], in experiment [2], in [13], in experiment [3], in experiment [4] and in [5]. In addition, the call in [14], in experiment [9], in experiment [15], in [10], in [11] and in experiment [12] was inactive.

Regarding `O=C(O)C(F)(F)C(F)(F)C(F)(F)C(F)(F)C(F)(F)C(F)(F)C(F)(F)C(F)(F)F`, the outcome in [1], in experiment [2], in experiment [13], in [4], in experiment [5] and in experiment [7] was inactive. The result in experiment [8], in experiment [9], in experiment [15], in experiment [10] and in experiment [12] was inactive. Further, the concentration at half-maximal activity (AC50) in [2] was 48.2 µM (active) and 72.7 µM (active); in [13] it was 205 µM (active) and 40 µM (active); in experiment [4], 150 µM (active) and 39.2 µM (active); in experiment [8], 151 µM (active) and 219 µM (active); in [11] it was 38.9 µM (active) and 39.4 µM (active).

Turning to `CCOC(=O)C(O)(c1ccc(Cl)cc1)c1ccc(Cl)cc1`, the result in experiment [1], in experiment [2], in experiment [3], in [16], in experiment [4] and in experiment [17] was inactive. Also, the outcome in experiment [5], in experiment [14], in experiment [7], in experiment [10] and in [12] was inactive. For the same compound, the AC50 in experiment [13] was 11.1 µM (active).

For `CCNc1nc(NC(C)C)nc(SC)n1`, the compound was called inactive in [1], in [2], in experiment [3], in experiment [4], in experiment [17] and in experiment [5]. Further, the outcome in experiment [9], in experiment [15], in [10] and in experiment [12] was inactive.

In the case of `CCCCCCCCCc1ccc(O)cc1`, the outcome in experiment [1], in experiment [2], in [13], in [3], in [4] and in experiment [5] was inactive. In addition, the compound was called inactive in experiment [9], in experiment [15], in experiment [10], in experiment [11] and in experiment [12]. Also, the values for the AC50 in experiment [13], in experiment [4] and in experiment [12] were 151 µM (active), 32.8 µM (active) and 157 µM (active), respectively.

Consider `ClC1=C(Cl)[C@]2(Cl)[C@@H]3[C@@H]4C[C@@H]([C@H]5O[C@@H]45)[C@@H]3[C@@]1(Cl)C2(Cl)Cl`, for which the result in experiment [1], in [2], in [4], in experiment [7], in experiment [10] and in experiment [18] was inactive. For the same compound, the compound was called inactive in experiment [12]. Moreover, the AC50 in [13] was 17.6 µM (active).
